# Screening data from PubChem BioAssay.
# Hits are enriched below; roughly 11% of the tested compounds scored in any of these assays.
# Pf growth 96h: Primary qHTS for delayed death inhibitors of the malarial parasite plastid, 96 hour incubation | P. falciparum luciferase reporter growth, 96 h | Potency, µM (titrated, usually from 28.7 µM), for inactives: at the highest dose activity change, negative = inhibition, actives largely listed as inhibitors | actives 6.9% (n = 320,000); note: % is set by controls: 0 for no effect and ±100 for the full control effect
#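 Infected RBCs, 2% Hct / 0.05% parasitemia final; luciferase-reporter P. falciparum; cpd 96 h, 37 C, 5% CO2; luciferase detection reagent; luminescence.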
# VACV Venus inh: qHTS for Stage-Specific Inhibitors of Vaccinia Orthopoxvirus: Venus Reporter Primary qHTS. Vaccinia virus Venus reporter expression, fluorescence. Potency, µM (titrated, usually from 36.5 µM), for inactives: at the top dose activity change, negative = inhibition, usual class: inhibitors. actives 0.46% (n = 330,000). AID 720580, 2013; calls by dose curve; tested in A549 cells; note: % is set by controls: 0 for no effect and ±100 for the full control effect; nearly all actives have a fitted effect of over 30% in size
# Vaccinia mCherry: qHTS for Stage-Specific Inhibitors of Vaccinia Orthopoxvirus: mCherry Reporter Primary qHTS. Vaccinia virus mCherry reporter infection, fluorescence. Potency, µM (titrated, usually from 36.5 µM), without a hit: at the highest dose activity change, negative = inhibition, actives largely listed as inhibitors. actives 0.63% (n = 310,000); calls by dose curve; tested in A549 cells; note: % is set by controls: 0 for no effect and ±100 for the full control effect; nearly all actives have a fitted effect of over 35% in size
# HCV inhibitor: qHTS Assay for Inhibitors of Hepatitis C Virus (HCV) | Huh7.5.1 HCVcc-Cre infection, luciferase reporter, 44 h | Potency, µM (highest dose often 41.8 µM), for inactives: at the highest dose activity change, negative = inhibition, usual class: inhibitors | actives 3.4% (n = 340,000) | AID 651820, 2012; note: % is set by controls: 0 for no effect and ±100 for the full control effect
#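 Infectious HCV cell culture screen: compound-treated cells (1,000/well, pre-plated 4 h) are infected with HCVcc-Cre at roughly 0.5 moi and grown 44 h. Infection is quantified by luciferase signal after 15 min substrate incubation at room temperature.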
# Pf growth 48h: Primary qHTS for delayed death inhibitors of the malarial parasite plastid, 48 hour incubation | P. falciparum luciferase growth in erythrocytes, 48 h | Potency, µM (highest dose often 28.7 µM), for inactives: at the top dose activity change, negative = inhibition, actives largely listed as inhibitors | actives 5.9% (n = 310,000); note: % is set by controls: 0 for no effect and ±100 for the full control effect
#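 Cell-based growth assay: transgenic P. falciparum expressing firefly luciferase, cultured in red cells within RPMI 1640 containing 0.5% w/v Albumax, 24 mM bicarbonate and gentamycin. A drop in luciferase activity indicates inhibition.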
# NS1 inh: qHTS Assay for Inhibitors of Influenza NS1 Protein Function; AID 2326, 2010; Potency, µM (series often up to 46.1 µM), inactives show at the highest dose activity, positive = more growth; actives 0.4% (n = 270,000); calls by dose curve; note: actives are rising curves; nearly all actives have a fitted effect of over 50% in size
#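 Read-out: OD600 growth recovery of NS1-expressing budding yeast. Cells grown overnight at 30C in -URA glucose medium, washed, resuspended and diluted 1:100 in 2% galactose assay medium, pH 6.0. Same strain lacking NS1 served as positive control.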
# * hit, by the source's call; i = inactive; ? = inconclusive; / = no result shown; [ ] = another dose, or the depositor's remark. Unless noted, calls come from the whole dose curve; as a rule, active = well fitted inhibition curve with a large enough effect; inconclusive = small, poorly fitted or top-dose-only effect, or another doubt; inactive = no such curve, though single readings can be large or run the other way. Potency is the fitted concentration of half-maximal effect.
SMILES,Pf growth 96h,VACV Venus inh,Vaccinia mCherry,HCV inhibitor,Pf growth 48h,NS1 inh
NC(=O)CSc1nc2scc(-c3ccc(Cl)cc3)c2c(=O)n1Cc1ccccc1,8.3µM*,-21%,-6%,2%,12µM*,12%
CN(C)c1ccc(C2Nc3ccccc3C(=O)N2CCN2CCNC2=O)cc1 (stereo unspecified),?,-13%,i,1%,?,-2%
CCOc1ccc(C(C(=O)NCC2CCCO2)N(Cc2cccc(OC)c2)C(=O)c2snc(C(N)=O)c2N)cc1 (stereo unspecified),?,-22%,-15%,-20%,13µM*,-9%
Cc1ccc(-c2cccc(C3CC=CC4C3C(=O)N(Cc3ccccc3)C4c3cc(C)ccc3F)c2)cc1 (stereo unspecified),7.4µM*,-18%,-12%,1%,4.7µM*,-1%
CCCN(C(=O)CSc1nc2c(cnn2-c2ccccc2)c(=O)[nH]1)C1CCS(=O)(=O)C1 (stereo unspecified),?,-1%,-8%,1%,9.3µM*,11%
CCc1c(C)nc2nncn2c1Nc1ccc(C(C)C)cc1,/,-23%,-19%,/,/,/
COc1ccc(OC)c(NC(=O)Cn2nc3c(cc2=O)CCCC3)c1,/,-5%,-6%,/,/,/
COc1cc(C(=O)NCC(=O)OCn2nnc3ccccc3c2=O)cc(OC)c1OC,-3%,/,/,-23%,5%,/
Cn1c(=O)n(C)c2cc(N3CCOCC3)c(NS(=O)(=O)c3ccc(C(C)(C)C)cc3)cc21,/,-17%,-7%,/,/,/
O=C(Cc1csc(N2CCOCC2)n1)N/N=C/c1ccc(Cl)cc1Cl,?,/,/,11µM*,/,-3%
CCN1CCN(Cc2ccc(NC(=O)c3cc(NC(=O)c4ccno4)cc(OC)c3)cc2C(F)(F)F)CC1,0.83µM*,?,-5%,?,?,-1%
Cc1noc(C)c1COc1cccc(C(=O)Nc2ccccc2N2CCOCC2)c1,13µM*,-19%,-14%,?,?,11%
O=C(CNC1CC1)Nc1cc(C(F)(F)F)ccc1Cl,1.5µM*,/,/,7%,1.2µM*,7%
COC(=O)CCC(=O)OC1(C)C(=O)C2=CN(CCCOC(C)C)C(c3ccc(OC)cc3)=CC2=C(Br)C1=O (stereo unspecified),12µM*,7%,3%,-8%,?,3%
CCOc1cccc(CN2CCC(n3nccc3NC(=O)CCCc3ccccc3)CC2)c1,?,/,/,?,10µM*,2%
CCCCOC(=O)C1=C(C)NC(=O)NC1c1ccccc1 (stereo unspecified),8.3µM*,/,/,5%,6%,5%
Cc1ccc(S(=O)(=O)N(CC(=O)N2CCC(C)CC2)c2ccccc2)cc1,29%,-19%,-25%,19%,12µM*,7%
COc1cccc(C(c2c(C)[nH]n(-c3ccccc3)c2=O)c2c(C)[nH]n(-c3ccccc3)c2=O)c1OC,39%,-15%,-4%,13%,-15%,-17%
COc1cccc(C(=O)Cn2c(=N)n(C)c3ccccc32)c1,29%,-10%,/,-21%,62%,-49%
Nc1ccc2c(c1)ncn2CCCn1cnc2cc(N)ccc21,14%,-11%,-3%,2%,36%,0%
CC(C)COc1ccc(C(=O)N/N=C/c2ccoc2)cc1,5.9µM*,/,/,-6%,0%,2%
O=C(N/N=C/c1ccco1)c1cc(-c2ccc(Cl)s2)[nH]n1,?,/,/,-3%,9.3µM*,/
C[C@]12CCC3c4ccc(OC(=O)c5ccccc5)cc4CCC3C1CCC2=O (stereo partly specified),/,0%,-7%,/,/,/
CC[C@@H](NS(=O)(=O)c1ccc(C)cc1)C(=O)Oc1ccc2c3c(c(=O)oc2c1)CCC3,?,?,i,5%,0%,-28%
CCCCN(C(C)=O)c1c(CC)nc2ccc(C(=O)NCCc3ccccn3)cn12,/,-13%,17%,/,/,/
SMILES,Pf growth 96h,VACV Venus inh,Vaccinia mCherry,HCV inhibitor,Pf growth 48h,NS1 inh
Cc1ccc(C(C(=O)NC2CCCCC2)N(C(=O)c2csnn2)C2CCCC2)o1 (stereo unspecified),/,/,/,13%,?,-3%
COc1cc(C(=O)Nc2ccccc2OCc2cc(=O)n3c(C)csc3n2)cc(OC)c1OC,/,3%,1%,/,/,/
O=C(CSc1cccc(C(F)(F)F)c1)N1CCN(S(=O)(=O)c2ccccc2)CC1,3%,-12%,-5%,-1%,?,-6%
O=[N+]([O-])c1ccc2c(c1)C(=NO)c1cc(F)ccc1-2,/,-7%,i,?,/,/
COCCCNC(=O)CSc1ccsc1[N+](=O)[O-],-36%[5.75 µM],-12%,-10%,21%,1%,-3%
CCC1CN(C(=O)N2CCC(C(=O)NCc3ccc(F)cc3)CC2)c2ccccc2O1 (stereo unspecified),?,/,/,-29%,?,-3%
CC(C)(C)n1nc(-c2ccc(F)cc2)c2c(N)ncnc21,15µM*,1%,/,-16%,12µM*,15%
C=C(C)CSc1nc2sc3c(c2c(=O)n1C1CCCCC1)CCN(C)C3,1µM*,-15%,?,?,1.5µM*,3%
Cc1cc(C(=O)N/N=C/c2cccs2)n[nH]1,423%,1%,i,8%,128%,/
COc1ccc(OC)c(C2NC(=O)NC(C)=C2C(=O)Nc2ccc(C)cc2C)c1 (stereo unspecified),15%,/,/,0%,32%,-6%
COc1ccc(-c2cc(=O)oc3cc4occ(C)c4cc23)cc1,0.83µM*,/,/,9%,?,2%
Cc1ccc(-c2nnn(CC(=O)N(CC(=O)NC3CCCCC3)c3ccc(F)c(Cl)c3)n2)o1,-6%,-28%,-10%[1.46 µM],?,-19%,2%
CCCOc1c(Cl)cc(C(=O)Nc2ccc3c(c2)OCO3)cc1OCC,?,?,?,13µM*,/,1%
CCOc1ccc2[nH]cc(-c3csc(N)n3)c2c1,?,/,/,-20%,12µM*,8%
Cc1cc2c(cc1C)N(C(=O)CSC1=NCCS1)C(C)(C)c1ssc(=S)c1-2,2.6µM*,-10%,-21%,?,6.6µM*,?
COc1cccc(C(Nc2ccccc2)c2ccc3ccc(C)nc3c2O)c1 (stereo unspecified),/,?,7.1µM*,/,/,/
COCCCNC(=S)Nc1cc2oc3ccccc3c2cc1OC,?,?,?,8.9µM*,?,-12%
Cc1ccc(/C=N/n2c(C)cc(C)c(C#N)c2=O)cc1,15µM*,/,/,-10%,15µM*,0%
COc1ccc(CNCC(O)COc2ccc(C(C)(C)c3ccccc3)cc2)cc1 (stereo unspecified),?,-27%,-29%,5%,9.3µM*,0%
